The list is not random: actives were taken first. Their share in the collection is about 19%.
ELG1 repair inh – qHTS screen for small molecules that inhibit ELG1-dependent DNA repair in human embryonic kidney (HEK293T) cells expressing luciferase-tagged ELG1; HEK293T ELG1-luciferase reporter, luminescence, 16 h; DNA damage induced by 5-fluorouridine; AID 504467, 2011; Potency, µM (series often up to 46.1 µM), actives largely listed as inhibitors; 330,000 compounds, 2.3% hits; note: nearly all actives have a fitted effect of over 55% in size
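HEK293T cells expressing luciferase-tagged ELG1 (2,000/well) received 5-Fluorouridine plus compound or DMSO for 16 hr at 37 °C. Luciferase was read by ONE-Glo luminescence after 30 min at room temperature.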
DT40 TDP1 CPT – qHTS for Inhibitors of human tyrosyl-DNA phosphodiesterase 1 (TDP1): qHTS in cells in presence of CPT | chicken DT40 Tdp1-/-;hTDP1 cells + 20 nM CPT, ATP luminescence, 48 h | Potency, µM (doses to about 46.2 µM), usual class: inhibitors | AID 686979, 2013 | 420,000 compounds, 12% hits; note: nearly all actives have a fitted effect of over 55% in size
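Cell growth measured by CellTiter-Glo luminescence after a minimum 48 h, 37 C compound exposure with 20 nM CPT in Tdp1-knockout DT40 cells stably expressing hTDP1, seeded 400/well; qHTS titration format.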
Giardia killer – Small Molecules that selectively kill Giardia lamblia: qHTS; 340,000 compounds, 0.15% hits; Giardia lamblia trophozoite viability; activity change, % at 7.66 µM, hits read low; in the data active = activity change below about -80%; inconclusive = between about -30% and that limit;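 note: parasites exposed to compound for two days anaerobically before the ATP read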
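Luminescence from cellular ATP indicates surviving trophozoites (100 cells/well) following 48 hrs anaerobic compound treatment at 37 deg C; signal develops 15-30 min at room temperature.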
DT40 TDP1 no CPT – qHTS for Inhibitors of human tyrosyl-DNA phosphodiesterase 1 (TDP1): qHTS in cells in absence of CPT; DT40 Tdp1-/- hTDP1 cells, no CPT, ATP luminescence, 48 h; Potency, µM (series often up to 46.2 µM), actives largely listed as inhibitors; 420,000 compounds, 15% hits; AID 686978, 2013; note: nearly all actives have a fitted effect of over 55% in size
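Chicken DT40 Tdp1-/- cells stably complemented with human TDP1 were seeded at 400 cells/well with DMSO in place of 20 nM camptothecin. After compound pinning, cells grew at least 48 hr at 37 °C; viability read by CellTiter-Glo luminescence.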
IL-1B inflam inh – qHTS for Inhibitors of Inflammasome Signaling: IL-1-beta AlphaLISA Primary Screen; THP-1 LPS/ATP IL-1B secretion, AlphaLISA, 16 h; hits give low values; activity change, % at 57.5 µM; 360,000 compounds, 4.7% hits; AID 743279, 2014; in the data active = activity change below about -50%; inconclusive = mostly about -30% to -49%
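THP-1 cells pretreated 1 hr with compounds (up to 57.5 uM final), then stimulated with LPS (250 ng/mL final) plus ATP (1.25 mM final); secreted IL-1B measured by AlphaLISA after 16 hr, decreased signal indicating inhibition.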
TDP1 inh – qHTS Assay for Inhibitors of Tyrosyl-DNA Phosphodiesterase (TDP1); Tyrosyl-DNA phosphodiesterase 1 (Homo sapiens), Q9NUW8; Potency, µM (series often up to 130 µM), usual class: inhibitors; recombinant TDP1, AlphaScreen DNA substrate cleavage; 350,000 compounds, 0.28% hits; note: nearly all actives have a fitted effect of over 40% in size
Target sequence (Q9NUW8 whole entry, looked up): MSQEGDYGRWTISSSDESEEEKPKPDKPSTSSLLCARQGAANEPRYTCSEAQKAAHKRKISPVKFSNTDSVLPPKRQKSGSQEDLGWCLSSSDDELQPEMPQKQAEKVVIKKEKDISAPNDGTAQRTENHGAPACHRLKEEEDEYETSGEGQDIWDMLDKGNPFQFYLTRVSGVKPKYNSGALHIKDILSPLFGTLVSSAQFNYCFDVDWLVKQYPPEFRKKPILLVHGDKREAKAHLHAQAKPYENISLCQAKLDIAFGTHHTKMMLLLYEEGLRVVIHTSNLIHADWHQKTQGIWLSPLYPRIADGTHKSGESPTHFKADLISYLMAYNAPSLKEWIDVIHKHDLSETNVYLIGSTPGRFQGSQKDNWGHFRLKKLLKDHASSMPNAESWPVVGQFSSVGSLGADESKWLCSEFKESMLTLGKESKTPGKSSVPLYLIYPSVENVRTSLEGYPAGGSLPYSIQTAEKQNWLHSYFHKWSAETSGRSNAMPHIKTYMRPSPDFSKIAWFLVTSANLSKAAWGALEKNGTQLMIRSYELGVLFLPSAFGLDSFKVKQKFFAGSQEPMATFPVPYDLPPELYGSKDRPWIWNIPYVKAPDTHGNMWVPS
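Signal: AlphaScreen proximity between streptavidin donor and anti-FITC acceptor beads on intact substrate. Reaction: Tdp1 1 nM, substrate 15 nM final, 5 min RT after 15 min compound preincubation.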
Large screens that a line does not name were inactive. Unless noted, calls come from the whole dose curve; as a rule, active = well fitted curve in the direction sought with a large enough effect; inconclusive = small, poorly fitted or top-dose-only effect, or another doubt; inactive = no such curve, though single readings can be large; an effect the other way counts as inactive or inconclusive.

CC(C)c1ccc(S(=O)(=O)N2CCN(C(=O)CN3C(=O)c4ccccc4C3=O)CC2)cc1	ELG1 repair inh inconclusive
COc1ccc(NS(=O)(=O)c2ccc(NN=Cc3ccc(C(=O)O)cc3)c([N+](=O)[O-])c2)cc1	ELG1 repair inh inconclusive, TDP1 inh 44.7µM (no result: DT40 TDP1 CPT, Giardia killer, DT40 TDP1 no CPT, IL-1B inflam inh)
COc1ccccc1CNC(=O)Cc1csc2nc(-c3ccc(F)cc3)cn12	DT40 TDP1 CPT inconclusive, DT40 TDP1 no CPT inconclusive (no result: ELG1 repair inh, Giardia killer, IL-1B inflam inh)
COc1ccc(Cl)cc1N1C(=O)[C@@H]2C[C@H]1CN2Cc1nc2ccccc2nc1C	none (no result: ELG1 repair inh, Giardia killer, IL-1B inflam inh, TDP1 inh)
Cc1noc(C)c1S(=O)(=O)Nc1ccc(C(=O)Nc2ccc(C(C)C)cc2)cc1	DT40 TDP1 CPT 11.6µM, DT40 TDP1 no CPT 9.2µM (no result: ELG1 repair inh, Giardia killer, IL-1B inflam inh)
O=C(Nc1nc2n(n1)C(c1ccc(F)cc1)C=C(c1ccccc1)N2)c1ccco1 (centres undefined)	DT40 TDP1 CPT 16µM, DT40 TDP1 no CPT 23µM (no result: ELG1 repair inh, Giardia killer, IL-1B inflam inh)
O=c1[nH]c2ccc(NCc3ccc(-c4ccc(Br)cc4)o3)cc2[nH]1	none (no result: ELG1 repair inh, Giardia killer, IL-1B inflam inh)
CN(c1ccccc1)S(=O)(=O)c1cccc(C(=O)NCCc2ccc(O)c(O)c2)c1	ELG1 repair inh inconclusive, DT40 TDP1 CPT 8.2µM, DT40 TDP1 no CPT 11.6µM
Cn1c(CSCc2ccccc2)nnc1SCC(=O)Nc1ccc(C(=O)O)cc1	Giardia killer inconclusive
COc1cc(C(=O)Nc2c(C(=O)N3CCOCC3)oc3ccccc23)cc(OC)c1OC	ELG1 repair inh inconclusive, DT40 TDP1 no CPT inconclusive
CN(C(=O)c1nn(C)c2c1CSc1ccccc1-2)c1ccccc1Cl	DT40 TDP1 CPT inconclusive, DT40 TDP1 no CPT inconclusive, IL-1B inflam inh inconclusive
CC1=C(C(=O)N2CCOCC2)CC(CC(=O)NCCc2ccccn2)C(=O)N1CCC1=CCCCC1 (centres undefined)	none (no result: ELG1 repair inh, Giardia killer, TDP1 inh)
Cc1cc(C)n(CC(O)CN(c2ccccc2)S(=O)(=O)c2ccccc2)n1 (centres undefined)	DT40 TDP1 no CPT inconclusive
COc1ccc(OC)c(-n2c(=O)c3ccccc3c3ccccc3c2=O)c1	ELG1 repair inh inconclusive, IL-1B inflam inh -89
CS(=O)(=O)Nc1cccc(-c2ccc3ncnc(NC4CC4)c3c2)c1	DT40 TDP1 CPT 8.2µM, DT40 TDP1 no CPT 6.5µM (no result: ELG1 repair inh, Giardia killer, IL-1B inflam inh, TDP1 inh)
CC1C(=O)N(Cc2cccc(F)c2)c2ccccc2N1C(=O)c1ccccc1 (centres undefined)	ELG1 repair inh 23.1µM, DT40 TDP1 CPT inconclusive, DT40 TDP1 no CPT 14.6µM (no result: TDP1 inh)
COc1ccccc1CCn1cnc(Cc2ccccc2)c1C(C)C	DT40 TDP1 CPT 7.3µM, DT40 TDP1 no CPT 7.3µM, IL-1B inflam inh -52 (no result: ELG1 repair inh, Giardia killer, TDP1 inh)
O=C(NCc1cccc(Cl)c1)c1cc2ccc3cccnc3c2[nH]1	none (no result: ELG1 repair inh, Giardia killer, IL-1B inflam inh)
CC(=O)Nc1ccc(NC(=O)CC(NC(=O)c2ccccc2)c2ccccc2)cc1 (centres undefined)	none (no result: TDP1 inh)
COc1ccc(Cl)cc1NC(=O)c1c(NCc2cccnc2)sc2c1CCC(C)C2 (centres undefined)	DT40 TDP1 CPT 3.66µM, DT40 TDP1 no CPT 4.61µM (no result: ELG1 repair inh, Giardia killer, IL-1B inflam inh)
O=C(CCc1nc2ccccc2c(=O)[nH]1)N1CCCc2ccccc21	ELG1 repair inh inconclusive, DT40 TDP1 CPT inconclusive, DT40 TDP1 no CPT 8.2µM
Cc1ccccc1CN1CCC(CNc2ncnc3onc(-c4ccc(Cl)cc4)c23)CC1	DT40 TDP1 CPT inconclusive, DT40 TDP1 no CPT 16µM (no result: ELG1 repair inh, Giardia killer, IL-1B inflam inh)
COc1c(C)cc(C(=O)C2CCCN(S(=O)(=O)N(C)C)C2)cc1C (centres undefined)	DT40 TDP1 CPT inconclusive, DT40 TDP1 no CPT 13µM (no result: TDP1 inh)
CCN(CC)CCOC(=O)/C=C/c1ccccc1OC	none
